Sampled rows, rich in hits. Any-hit rate of the full collection: about 3.6%.
mHTT-CaM PPI inh: mHTT-calmodulin interaction abrogation; inhibition, % at 15 µM; P42858; AlphaScreen His-mHTT/GST-CaM binding, luminescence; hit rate 3.6% among 190,000;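 further: 0% = both proteins with DMSO and 100% = one protein alone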
Target sequence (P42858 whole entry, looked up, stated change not applied): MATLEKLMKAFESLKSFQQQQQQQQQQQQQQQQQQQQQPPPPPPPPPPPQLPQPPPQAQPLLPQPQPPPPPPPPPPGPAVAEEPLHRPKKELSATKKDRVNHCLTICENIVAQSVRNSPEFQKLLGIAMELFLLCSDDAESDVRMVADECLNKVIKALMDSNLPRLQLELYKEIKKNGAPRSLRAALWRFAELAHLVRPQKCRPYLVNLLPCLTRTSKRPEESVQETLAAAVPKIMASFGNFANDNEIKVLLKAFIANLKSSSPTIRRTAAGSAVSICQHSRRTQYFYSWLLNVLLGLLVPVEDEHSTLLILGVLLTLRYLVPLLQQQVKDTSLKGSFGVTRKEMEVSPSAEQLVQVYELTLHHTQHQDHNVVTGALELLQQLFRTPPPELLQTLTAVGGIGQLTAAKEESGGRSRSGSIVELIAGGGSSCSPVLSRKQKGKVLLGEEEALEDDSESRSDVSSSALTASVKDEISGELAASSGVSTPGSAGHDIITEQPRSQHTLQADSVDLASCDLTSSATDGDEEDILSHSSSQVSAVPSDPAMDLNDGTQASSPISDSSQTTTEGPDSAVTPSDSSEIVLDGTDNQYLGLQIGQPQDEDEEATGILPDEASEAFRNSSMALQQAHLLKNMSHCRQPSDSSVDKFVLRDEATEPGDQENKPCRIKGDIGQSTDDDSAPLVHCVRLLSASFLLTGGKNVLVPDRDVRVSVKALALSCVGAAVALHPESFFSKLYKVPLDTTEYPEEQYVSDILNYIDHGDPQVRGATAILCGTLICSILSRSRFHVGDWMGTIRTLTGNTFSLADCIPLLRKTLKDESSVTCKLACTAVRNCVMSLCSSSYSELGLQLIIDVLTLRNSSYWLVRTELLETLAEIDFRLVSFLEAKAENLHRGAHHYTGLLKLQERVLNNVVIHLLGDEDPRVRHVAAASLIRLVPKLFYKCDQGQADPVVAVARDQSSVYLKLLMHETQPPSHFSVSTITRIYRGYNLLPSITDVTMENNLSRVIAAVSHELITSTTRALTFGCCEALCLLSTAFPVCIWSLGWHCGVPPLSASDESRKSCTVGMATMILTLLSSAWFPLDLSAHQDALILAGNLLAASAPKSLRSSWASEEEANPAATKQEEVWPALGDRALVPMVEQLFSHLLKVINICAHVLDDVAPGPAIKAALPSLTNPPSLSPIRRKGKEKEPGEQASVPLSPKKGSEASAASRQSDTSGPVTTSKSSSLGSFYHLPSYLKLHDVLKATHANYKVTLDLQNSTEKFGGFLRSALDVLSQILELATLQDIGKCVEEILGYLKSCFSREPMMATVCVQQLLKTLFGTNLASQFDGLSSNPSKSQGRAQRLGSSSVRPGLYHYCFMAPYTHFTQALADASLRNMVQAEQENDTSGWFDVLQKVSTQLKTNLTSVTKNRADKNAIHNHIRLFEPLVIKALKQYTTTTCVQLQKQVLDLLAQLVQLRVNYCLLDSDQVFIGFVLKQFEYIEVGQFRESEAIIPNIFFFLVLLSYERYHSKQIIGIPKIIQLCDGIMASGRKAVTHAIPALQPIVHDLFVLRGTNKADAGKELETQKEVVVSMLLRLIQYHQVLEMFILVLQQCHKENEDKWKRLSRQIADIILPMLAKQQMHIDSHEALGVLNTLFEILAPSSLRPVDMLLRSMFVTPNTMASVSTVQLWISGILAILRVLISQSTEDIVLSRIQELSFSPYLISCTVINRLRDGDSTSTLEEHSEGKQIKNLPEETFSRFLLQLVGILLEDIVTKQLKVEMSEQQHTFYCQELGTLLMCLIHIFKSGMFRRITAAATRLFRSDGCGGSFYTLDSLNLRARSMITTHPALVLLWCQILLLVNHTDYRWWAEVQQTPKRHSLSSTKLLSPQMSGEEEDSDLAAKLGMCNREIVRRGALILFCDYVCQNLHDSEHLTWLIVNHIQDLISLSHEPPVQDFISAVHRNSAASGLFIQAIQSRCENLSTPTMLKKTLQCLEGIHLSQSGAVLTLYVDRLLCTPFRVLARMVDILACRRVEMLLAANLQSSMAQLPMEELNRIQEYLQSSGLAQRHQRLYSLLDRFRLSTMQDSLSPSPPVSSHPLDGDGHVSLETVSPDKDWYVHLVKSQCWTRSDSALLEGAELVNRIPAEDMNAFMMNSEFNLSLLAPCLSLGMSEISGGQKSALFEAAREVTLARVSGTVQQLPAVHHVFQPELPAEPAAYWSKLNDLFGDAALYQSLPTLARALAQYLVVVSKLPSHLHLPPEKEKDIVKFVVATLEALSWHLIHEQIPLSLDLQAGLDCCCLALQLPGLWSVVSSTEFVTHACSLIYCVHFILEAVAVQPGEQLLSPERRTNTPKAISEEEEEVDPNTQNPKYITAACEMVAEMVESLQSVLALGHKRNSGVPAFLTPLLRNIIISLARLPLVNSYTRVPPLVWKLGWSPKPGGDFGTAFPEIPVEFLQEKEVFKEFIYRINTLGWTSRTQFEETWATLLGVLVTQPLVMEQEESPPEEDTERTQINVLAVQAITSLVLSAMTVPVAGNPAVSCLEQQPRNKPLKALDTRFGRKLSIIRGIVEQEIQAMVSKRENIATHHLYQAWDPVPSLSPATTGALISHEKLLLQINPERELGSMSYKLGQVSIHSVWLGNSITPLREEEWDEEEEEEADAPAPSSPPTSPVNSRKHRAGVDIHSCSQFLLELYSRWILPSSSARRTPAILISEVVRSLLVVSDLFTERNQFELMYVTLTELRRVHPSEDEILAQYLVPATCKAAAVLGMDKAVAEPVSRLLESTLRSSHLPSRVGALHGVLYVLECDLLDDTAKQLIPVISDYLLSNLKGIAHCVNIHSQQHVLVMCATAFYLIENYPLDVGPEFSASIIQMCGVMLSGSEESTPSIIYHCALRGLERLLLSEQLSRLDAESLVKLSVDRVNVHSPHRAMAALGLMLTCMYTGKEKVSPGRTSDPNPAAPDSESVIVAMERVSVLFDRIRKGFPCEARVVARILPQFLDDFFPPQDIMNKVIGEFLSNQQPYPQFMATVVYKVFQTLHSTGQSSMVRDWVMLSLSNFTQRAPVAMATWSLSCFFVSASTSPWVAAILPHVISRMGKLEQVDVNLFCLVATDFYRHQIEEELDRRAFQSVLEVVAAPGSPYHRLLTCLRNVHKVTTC
Pf apPOL inh: Pf-apPOL DNA polymerase inhibition. Recombinant Pf-apPOL, molecular beacon fluorescence, 1.5 h. inhibition, % at 10 µM. hit rate 0.25% among 210,000
The depositor's hits bear a star. No stated cut-off is given here; in the data, active means inhibition above about 50%; inactive means the rest.

Screening COCCC1CCN(C(=O)COc2ccc(F)c(F)c2)CC1 returned mHTT-CaM PPI inh -2.4 and Pf apPOL inh 0.7.
`COc1ccc(N=C2SC(C(=O)O)CC(=O)N2Cc2ccc(F)cc2)cc1` (stereo not drawn) gave mHTT-CaM PPI inh -4.0 and Pf apPOL inh 2.8.
Screening CS(=O)(=O)c1cccc(-c2nnc(NC(=O)C3c4ccccc4Oc4ccccc43)o2)c1 returned mHTT-CaM PPI inh 99.3* and Pf apPOL inh -114.0.
`NC(=S)N/N=C/c1cc(Br)cc(Br)c1O` gave mHTT-CaM PPI inh active.
For Cc1ccc(-c2ncc(NC(=O)c3ccc(Br)o3)cn2)cc1 the results were mHTT-CaM PPI inh 5.5 and Pf apPOL inh -1.2.
`O=C(c1ccnc(N2CCCCC2)n1)N1CCN(c2cccc(Cl)c2)CC1` gave mHTT-CaM PPI inh 56.4* and Pf apPOL inh 2.9.
`O=C1NCCCn2cc(S(=O)(=O)Nc3ccc(F)cc3F)cc21` gave mHTT-CaM PPI inh -4.6 and Pf apPOL inh -5.3.
Cc1cc(-c2ccccc2)n(-c2cc(Nc3cccc(C(F)(F)F)c3)ncn2)n1 was read as mHTT-CaM PPI inh 93.0* and Pf apPOL inh -2.6.
Screening CCCn1c(C(=O)N2CCOCC2)cc2sc(Br)cc21 returned mHTT-CaM PPI inh 23.8 and Pf apPOL inh -13.1.
For COc1ccc(S(=O)(=O)NCCC(=O)N2CCC3(CC2)OCCO3)cc1 the results were mHTT-CaM PPI inh 1.0 and Pf apPOL inh 5.3.
For Cn1c(CNC(=O)C2CCC2)nc2c1CN(C(=O)c1cccs1)CC2 the results were mHTT-CaM PPI inh 13.8 and Pf apPOL inh -1.2.
For COc1ccc(OC)c(NC(=O)c2c(NC(=O)CNCc3ccco3)sc3c2CCC3)c1 the results were mHTT-CaM PPI inh 3.4 and Pf apPOL inh -0.6.
COc1cccc(C2=NOC(C(=O)Nc3ccccc3C(F)(F)F)C2)c1 (stereo not drawn) was read as mHTT-CaM PPI inh -9.5 and Pf apPOL inh 1.9.
Screening Cc1noc(C)c1C(=O)N1CCCC1c1ccc(Cl)cc1 (stereo not drawn) returned mHTT-CaM PPI inh -4.2 and Pf apPOL inh 0.2.
Cc1cccc(OCc2nnc(SCC(=O)NC3CCCCC3)o2)c1 was read as mHTT-CaM PPI inh -0.6 and Pf apPOL inh -4.5.
`Cc1ccc(CNC(=O)CN2C(=O)CCCc3ccccc32)cc1` gave mHTT-CaM PPI inh 2.3 and Pf apPOL inh 2.0.
Screening Cc1ccnc(NC(=O)CSc2ccccn2)c1 returned Pf apPOL inh -28.3.
For Cc1ccc2nc(/C(C#N)=C/c3cccc(O)c3)[nH]c2c1 the results were mHTT-CaM PPI inh 69.8* and Pf apPOL inh -4.0.
O=C(Cc1nc(-c2ccccc2)n[nH]1)Nc1ccccc1 was read as mHTT-CaM PPI inh -1.6 and Pf apPOL inh -4.6.
Screening COc1ccc(C2CC(O)(c3ccccc3)Oc3cc(OC)cc(OC)c32)cc1 (stereo not drawn) returned mHTT-CaM PPI inh 92.4* and Pf apPOL inh -2.9.
`COc1ccc(NC(=O)c2ccc(-c3ncccc3NC(C)=O)cc2)cc1` gave mHTT-CaM PPI inh 2.8 and Pf apPOL inh 9.4.
Screening CCc1[nH]nc(-c2ccc(OC)cc2OC)c1NC(C)=O returned mHTT-CaM PPI inh 96.8* and Pf apPOL inh 83.5*.
N#Cc1cccc(S(=O)(=O)N2CCC(c3noc(-c4cccc(F)c4)n3)CC2)c1 was read as mHTT-CaM PPI inh -1.6 and Pf apPOL inh 0.7.
For COc1cccc(C2=NOC(C(=O)Nc3cccc(C(F)(F)F)c3)C2)c1OC (stereo not drawn) the results were mHTT-CaM PPI inh -16.0 and Pf apPOL inh -1.3.
`CCN(CC)c1ccc(/C=C(\C#N)c2[nH]nc(N)c2C#N)c(OC)c1` gave mHTT-CaM PPI inh 60.4* and Pf apPOL inh 0.0.
For O=C(C1CCCCC1)N1CCC(O)(c2ccccc2)C(N2CCCC2)C1 (stereo not drawn) the results were mHTT-CaM PPI inh 50.9* and Pf apPOL inh -10.8.
For CC(NCC(O)Cn1c2ccccc2c2ccccc21)C(=O)O (stereo not drawn) the results were mHTT-CaM PPI inh 3.8 and Pf apPOL inh -5.9.
`Nc1ccc2[nH]c3c(c2c1)CCCC3` gave mHTT-CaM PPI inh 67.8*.
For COc1ccc2c(c1)-c1c(ssc1=S)C(C)(C)N2 the results were mHTT-CaM PPI inh 88.5*.
Cc1cc2c(cc1C)-c1c(ssc1=Nc1ccc(S(N)(=O)=O)cc1)C(C)(C)N2 was read as mHTT-CaM PPI inh 19.8.
`Cc1nc2cc(NC(=O)Cc3csc(NC(=O)c4ccc(=O)[nH]c4)n3)ccc2s1` gave mHTT-CaM PPI inh 58.6* and Pf apPOL inh 9.1.
Screening CCCCNC(=O)c1c(Cl)nc(Cl)c(Cl)c1C returned mHTT-CaM PPI inh -6.0 and Pf apPOL inh 2.4.
Screening Cc1onc(-c2ccccc2Cl)c1C(=O)Nc1cccc(-c2cn3cccnc3n2)c1 returned mHTT-CaM PPI inh 16.2 and Pf apPOL inh -5.6.
`CCC(C(=O)Nc1ccc([N+](=O)[O-])cc1C)c1ccccc1` (stereo not drawn) gave mHTT-CaM PPI inh -3.1 and Pf apPOL inh 2.1.
`Cc1cccc(-c2cc(O)cc3sc(=O)oc23)c1` gave mHTT-CaM PPI inh 91.0* and Pf apPOL inh 5.1.
For CCOC(=O)c1sc(NC(=O)c2ccccc2S(=O)(=O)CC)nc1-c1ccccc1 the results were mHTT-CaM PPI inh -7.3 and Pf apPOL inh -6.1.
Screening O=C1c2ccccc2-c2c1cccc2C(=O)N1CCOCC1 returned mHTT-CaM PPI inh -2.0 and Pf apPOL inh 2.8.
CN(CC12CCCC1N(C)C(=O)CC2)C(=O)NC1CCCCC1 (stereo not drawn) was read as mHTT-CaM PPI inh -14.9 and Pf apPOL inh 1.8.
Screening COc1cc([N+](=O)[O-])cc2c1NC(c1ccc(Cl)cc1)C1CC=CC21 (stereo not drawn) returned mHTT-CaM PPI inh 38.0 and Pf apPOL inh 8.7.
`COc1ccccc1/C=C1N=C(/C=C/c2ccccc2OC)OC\1=O` gave mHTT-CaM PPI inh -3.0 and Pf apPOL inh -8.1.
COCC(=O)N1CCc2c(c(C(=O)NCc3ccc(Cl)cc3)nn2C)C1 was read as mHTT-CaM PPI inh 18.4 and Pf apPOL inh -1.1.
Cn1ccc2c(-c3ccccc3F)cc3c(c21)C1CCC3C1 (stereo not drawn) was read as mHTT-CaM PPI inh 13.1 and Pf apPOL inh -2.9.
COc1ccccc1/C=C1\SC(=O)N(CN2CCCC2)C1=O was read as mHTT-CaM PPI inh 70.0* and Pf apPOL inh -3.0.
Cc1n[nH]c(C)c1S(=O)(=O)N1CCN(c2ccc3nnc(C4CC4)n3n2)CC1 was read as mHTT-CaM PPI inh 2.1 and Pf apPOL inh 2.5.
Screening CCN1CCN(C(=O)c2cnc(-c3ccccc3)nc2N2CCSCC2)CC1 returned mHTT-CaM PPI inh 27.0 and Pf apPOL inh -12.2.
COc1ccc(-c2n[nH]c(C)c2Oc2ccccc2)c(O)c1 was read as mHTT-CaM PPI inh 32.0 and Pf apPOL inh -2.7.

Assay outcomes from PubChem.
